Test results taken from PubChem BioAssay (NCATS).
Inconclusive results are not listed. Entries that show only a call come without a potency. A number with no mark means an inactive call. Activity calls are given as the source filed them. Calls follow the shape of the dose curve; as a rule, active = well fitted curve in the direction sought with a large enough effect; inconclusive = small, poorly fitted or top-dose-only effect, or another doubt; inactive = no such curve, though single readings can be large; an effect the other way counts as inactive or inconclusive.

What was measured:
HaCat [1] = assay: Cytotoxic Profiling of Annotated Libraries Using Quantitative High-Throughput Screening (AID 1296008); settings: Five cell lines viability, CellTiter-Glo ATP luminescence, 48-72 h; max response: hits give low values; also: nearly all actives have a fitted effect of over 60% in size; also: potency is read from the fitted curve at half-maximal effect
How it was run: (§1)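 Cells exposed to compounds for 48 or 72 hr at 37 degrees Celsius. Viability read as ATP-coupled luminescence with CellTiter-Glo after 10 min at room temperature.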

KB-3-1 = assay: as above; settings: Five cell lines viability, CellTiter-Glo ATP luminescence, 48-72 h; max response: hits give low values
How it was run: as §1

NIH3T3 [2] = assay: as above; settings: Five cell lines viability, CellTiter-Glo ATP luminescence, 48-72 h; max response: hits give low values
How it was run: as §1

HACAT [3] = assay: qHTS assay to identify novel small-molecules to repurpose for Merkel cell carcinoma treatment (AID 1296009); settings: MCC and control cell lines, CellTiter-Glo viability, 72 h; at 44.8 µM (top of the series) unless noted; also: nearly all actives have a fitted effect of over 60% in size; also: potency is read from the fitted curve at half-maximal effect
How it was run: (§2)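 CellTiter-Glo luminescence after 72 hr compound exposure at 37 degree celsius gave cell viability. Libraries NPC and MIPE were run as 8- and 11-point dose responses; RLUs normalized to DMSO (negative) and no-cell (cytotoxicity) controls.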

MCC-13 = assay: as above; settings: MCC and control cell lines, CellTiter-Glo viability, 72 h; series mostly up to 46 µM
How it was run: as §2

MCC-26 = assay: as above; settings: MCC and control cell lines, CellTiter-Glo viability, 72 h; series mostly up to 46 µM
How it was run: as §2

MKL-1 = assay: as above; settings: MCC and control cell lines, CellTiter-Glo viability, 72 h; series mostly up to 46 µM
How it was run: as §2

MKL-2 = assay: as above; settings: MCC and control cell lines, CellTiter-Glo viability, 72 h; series mostly up to 46 µM
How it was run: as §2

UISO = assay: as above; settings: MCC and control cell lines, CellTiter-Glo viability, 72 h; series mostly up to 46 µM
How it was run: as §2

WaGa = assay: as above; settings: MCC and control cell lines, CellTiter-Glo viability, 72 h; series mostly up to 46 µM
How it was run: as §2

CRL-7250 = normal cell line; assay: Cytotoxic Profiling of Annotated Libraries Using Quantitative High-Throughput Screening (AID 1296008); settings: Five cell lines viability, CellTiter-Glo ATP luminescence, 48-72 h; max response: hits give low values; also: nearly all actives have a fitted effect of over 60% in size; also: potency is read from the fitted curve at half-maximal effect
How it was run: as §1

NIH3T3 [4] = assay: qHTS assay to identify novel small-molecules to repurpose for Merkel cell carcinoma treatment (AID 1296009); settings: MCC and control cell lines, CellTiter-Glo viability, 72 h; at 44.8 µM (top of the series) unless noted; also: nearly all actives have a fitted effect of over 60% in size; also: potency is read from the fitted curve at half-maximal effect
How it was run: as §2

C33A = assay: Primary qHTS to identify gynecologic anti-cancer compounds using libraries of approved drugs and bioactive compounds (AID 1345084); settings: Gynecologic cancer cell panel viability, ATPlite luminescence, 48 h; series mostly up to 57.5 µM; also: nearly all actives have a fitted effect of over 55% in size
How it was run: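 ATP-based viability (ATPlite), 1,000 cells/well, 16 h pre-incubation, 48 h compound at 37 C, 5% CO2, 15 min RT before read.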

HEK293 = assay: Cytotoxic Profiling of Annotated Libraries Using Quantitative High-Throughput Screening (AID 1296008); settings: Five cell lines viability, CellTiter-Glo ATP luminescence, 48-72 h; max response: hits give low values; also: nearly all actives have a fitted effect of over 60% in size; also: potency is read from the fitted curve at half-maximal effect
How it was run: as §1

Compound	outcome (HaCat [1])	max response (KB-3-1) [%]	max response (NIH3T3 [2]) [%]	outcome (HACAT [3])	Potency (MCC-13)	Potency (MCC-26)	Potency (MKL-1)	Potency (MKL-2)	Potency (UISO)	Potency (WaGa)	max response (CRL-7250) [%]	outcome (NIH3T3 [2])	outcome (NIH3T3 [4])	Potency (C33A)	max response (HaCat [1]) [%]	Potency (HEK293)
C[C@]12COC(=O)C[C@@H]1CC[C@@H]1[C@H]2CC[C@@]2(C)[C@H]1CC[C@]2(C)O	inactive	0.496	-1.39	inactive	inactive	inactive	inactive	inactive	inactive	inactive	–	–	–	–	–	–
Fc1cc(Br)ccc1CBr	inactive	–	–	inactive	inactive	inactive	inactive	inactive	inactive	inactive	-5.31	inactive	inactive	inactive	–	–
CC1(C)CC/C(=C/c2ccc(Cl)cc2)C1(O)Cn1cncn1 (configuration not stated)	–	-19.8	-11.7	–	inactive	inactive	inactive	inactive	inactive	–	-5.73	–	–	inactive	–	–
COc1ccc(C(=O)c2c(C)n(CCN3CCOCC3)c3cc(I)ccc23)cc1	inactive	–	–	inactive	inactive	inactive	–	1.48 µM (active)	–	inactive	4.04	inactive	inactive	–	–	–
Oc1ccc2c3c1O[C@H]1[C@@H](O)C=C[C@H]4[C@@H](C2)NCC[C@@]341	–	-5.17	-2.9	–	inactive	inactive	–	–	inactive	25 µM (active)	-20.7	–	–	inactive	-5.53	–
CCO/N=C(\CC)C1=C(O)CC(c2c(C)cc(C)cc2C)CC1=O (configuration not stated)	–	-11.8	-12.4	–	inactive	–	inactive	–	inactive	–	–	–	–	inactive	-8.94	24.3 µM (active)
